MCF10A rereplic = DNA re-replication induction in MCF 10a cells; MCF 10A DNA re-replication, Hoechst nuclear intensity, 48 h; Potency, µM (highest dose often 46.1 µM), for inactives: at the top dose activity, positive = re-replication, hits mostly activators; 350,000 compounds, 2.9% hits; AID 624296; also: potency is read from the fitted curve at half-maximal effect; % of control where 0% means no effect; nearly all actives have a fitted effect of over 50% in size
Chronic BCR inh = chronic active BCR signaling inhibition; 340,000 compounds, 0.05% hits; Potency, µM (doses to about 46.1 µM), for inactives: at the highest dose activity change, negative = inhibition, most hits filed as inhibitors; ABC-DLBCL IkBa-CBG/CBR reporter, luminescence ratio, 4 h; AID 493014; active = well fitted inhibition curve with a large enough effect in the signal ratio, with a control signal flat, not every such curve was filed as active; inconclusive = small, poorly fitted or top-dose-only effect, or effect the other way, or a change in a side signal; the % refers to the signal ratio;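 also: potency is read from the fitted curve at half-maximal effect; plate controls were basal doxycycline-induced cells for no effect and cells given 10 µM MG132 for full effect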
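Cell line TMD8 (human ABC DLBCL), stably expressing tet-inducible CBG68-IkBa fusion and CBR; IMDM/0.5% FBS; cpd up to 46 uM; dox induction, 4 h, 37C/5% CO2; dual luminescence; green/red ratio; MG132 control.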
TDP1 cell CPT = DT40-hTDP1 cell growth loss with CPT | chicken DT40 Tdp1-/-;hTDP1 cells + 20 nM CPT, ATP luminescence, 48 h | Potency, µM (series often up to 46.2 µM), without a hit: top-dose activity change, negative = growth inhibition, hits mostly inhibitors | 420,000 compounds, 12% hits; also: potency is read from the fitted curve at half-maximal effect; % is scaled to controls: 0 for no effect and ±100 for the full control effect; nearly all actives have a fitted effect of over 55% in size
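Cell growth measured by CellTiter-Glo luminescence after a minimum 48 h, 37 C compound exposure with 20 nM CPT in Tdp1-knockout DT40 cells stably expressing hTDP1, seeded 400/well; qHTS titration format.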
TDP1 cell noCPT = qHTS for Inhibitors of human tyrosyl-DNA phosphodiesterase 1 (TDP1): qHTS in cells in absence of CPT | Potency, µM (series often up to 46.2 µM), for inactives: at the highest dose activity change, negative = growth inhibition, hits mostly inhibitors | DT40 Tdp1-/- hTDP1 cells, no CPT, ATP luminescence, 48 h | AID 686978, 2013 | 420,000 compounds, 15% hits; also: potency is read from the fitted curve at half-maximal effect; % is scaled to controls: 0 for no effect and ±100 for the full control effect; nearly all actives have a fitted effect of over 55% in size
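Camptothecin absent (DMSO only). Human TDP1-complemented DT40 knockout cells, 400 cells/well, 37 °C for minimum 48 hr; ATP measured via CellTiter-Glo, 30 min dark incubation, luminescence.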
SW480 rerep = inducers of DNA re-replication in SW480 colon cancer cells; Potency, µM (titrated, usually from 46.1 µM), for the others: at the highest dose re-replication activation, most hits filed as activators; 340,000 compounds, 1.8% hits; AID 624297; SW480 DNA re-replication, Hoechst DNA content imaging, 48 h; also: potency is read from the fitted curve at half-maximal effect; % of control where 0% means no effect; nearly all actives have a fitted effect of over 55% in size
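Per well, 250 cells were exposed to pinned compound for 48 hr. Nuclear DNA was visualised with Hoechst (40 min, 37 C) and total object intensity recorded by fluorescence scanning.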
IL-1B inflam inh = inflammasome signaling inhibition, IL-1 beta readout; THP-1 LPS/ATP IL-1B secretion, AlphaLISA, 16 h; stronger effect = lower value; activity change, % at 57.5 µM; 360,000 compounds, 4.7% hits; in the data active = activity change below about -50%; inconclusive = mostly about -30% to -49%; also: % is scaled to controls: 0 for no effect and ±100 for the full control effect
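THP-1 cells pretreated 1 hr with compounds (up to 57.5 uM final), then stimulated with LPS (250 ng/mL final) plus ATP (1.25 mM final); secreted IL-1B measured by AlphaLISA after 16 hr, decreased signal indicating inhibition.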
* marks the source's active call; other numbers are inactive results; ? = inconclusive; / = not tested or not shown; [ ] = remark or other dose. Shown are actives, neighbours in structure and some others; about 19% of the full set was active somewhere. Unless noted, calls follow the shape of the dose curve; as a rule, active = well fitted curve in the direction sought with a large enough effect; inconclusive = small, poorly fitted or top-dose-only effect, or another doubt; inactive = no such curve, though single readings can be large; an effect the other way counts as inactive or inconclusive.

SMILES	MCF10A rereplic	Chronic BCR inh	TDP1 cell CPT	TDP1 cell noCPT	SW480 rerep	IL-1B inflam inh
Cc1ccc(Cc2c(-c3ccccc3)nc3cc(C)c(Br)c(C)n23)cc1	/	/	?	?	/	22
O=C(COC(=O)c1cccc(Br)c1)NC1CCCCCCC1	/	/	?	?	/	-14
Cc1ccc(S(=O)(=O)N2CCC(C(=O)Nc3ccc(S(=O)(=O)N4CCOCC4)cc3)CC2)cc1	6%	/	?	?	3%	19
Cc1ccccc1OCc1nc(C#N)c(N2CCCC2)o1	-8%	14%	3%	-6%	-9%	-58*
CCOc1ccc(N(C(C)C(=O)Nc2ccc(OC)cc2)S(C)(=O)=O)cc1 (centres undefined)	?	-1%	-18%	-9%	2%	13
Cc1ccc(C2(C(F)(F)F)NC(=O)N3CCN=C3S2)cc1 (centres undefined)	-1%	?	21µM*	?	-7%	/
CCOC(=O)N1CCN(S(=O)(=O)N2CCCC(C(=O)NCc3ccccc3OCC)C2)CC1 (centres undefined)	/	/	?	?	/	18
O=S(=O)(c1ccc(Br)c2ccccc12)N1CCCC1	-3%	-9%	4%	-26%	0%	-3
Cc1cc(CNC(=O)c2cccc([N+](=O)[O-])c2C)c2ccccc2n1	-2%	-4%	10µM*	12µM*	13%	-10
CCCCN(C(=O)c1cc(S(=O)(=O)N2CCOCC2)ccc1N1CCOCC1)c1ccccc1	/	/	-5%	-22%	/	-14
Cc1ccc(-c2cc(C(=O)NCCCN3CCOCC3)no2)cc1	0%	4%	?	-13%	2%	-11
CCOC(=O)Cc1cc(-c2ccc(O)cc2)nc2ccc3ccccc3c12	?	4%	?	?	-8%	1
C#Cc1ccc([C@H]2C=C(C(=O)N3CCN(Cc4ccccc4)CC3)O[C@@H](OCC)[C@@H]2CCCO)cc1	46%	-5%	?	?	-5%	-23
C=C1C=C(C(F)F)n2ncc(C(=O)NC(C)CC)c2N1 (centres undefined)	/	/	4%	1%	/	/
CC(=O)NCCNc1nc2cc(-c3cscc3C)sc2c(=O)n1C	/	/	-30%	?	/	70
Nc1ccc(/C=C/C(=O)c2ccco2)cc1	18%	?	-19%	?	2%	-23
Clc1ccc(-c2nnc(SCc3nc4ccccc4[nH]3)o2)c(Cl)c1	-6%	-3%	?	9.2µM*	-2%	-1
Cc1ccc2c(c1)c(-c1ccccc1)nc1nnnn12	0%	3%	-8%	?	-2%	39
CCOC(=O)C1(C)CCCN1C(=O)c1csnn1 (centres undefined)	/	/	-11%	12%	/	22
CC[n+]1ccccc1/C=C1\Sc2ccc(C)cc2N1C	?	0%	0.46µM*	0.33µM*	-2%	-77*
CN(C)c1ccc(C(=O)OCC#CCSc2nnc(-c3cccc4ccccc34)o2)cc1	-4%	?	/	/	-4%[9.22 µM]	/
Cc1ccc(C2CC(c3cccs3)=NN2S(=O)(=O)c2ccc(C)cc2)cc1 (centres undefined)	-1%	6%	21µM*	23µM*	6%	0
Cn1c(N)c(C(=O)COC(=O)c2ccc([N+](=O)[O-])o2)c(=O)n(C)c1=O	8%	?	18µM*	?	?	-9
COc1ccc(NC(=O)CN(C)Cc2c(F)cccc2Cl)cc1S(=O)(=O)N1CCCCC1	-1%	3%	7%	2%	1%	-3
C#CCN1C(=O)C(O)(CC(=O)c2ccc(OC)c(OC)c2)c2cc(Br)ccc21 (centres undefined)	/	/	4.6µM*	6.5µM*	/	/
SMILES	MCF10A rereplic	Chronic BCR inh	TDP1 cell CPT	TDP1 cell noCPT	SW480 rerep	IL-1B inflam inh
O=C(NCCC1=CCCCC1)c1coc(=O)c(Br)c1	12µM*	?	0.12µM*	0.37µM*	9.2µM*	0
CCOC(=O)c1c(C)[nH]c(C)c1S(=O)(=O)NCCN1CCN(c2cc(Cl)ccc2C)CC1	0%	?	?	13µM*	-6%	-51*
CCOc1ccccc1Nc1nc(-c2cccnc2)cs1	7%	-6%	?	?	-2%	-59*
CC(C)Cn1c(N)c(C(=O)COC(=O)c2cccc(F)c2)c(=O)n(C)c1=O	-2%	-1%	?	?	8%	9
OCCN(CCO)c1ncnc2c1sc1nc(N3CCOCC3)c3c(c12)CCCC3	10%	-10%	16µM*	18µM*	-2%	1
O=C1CC(c2cc([N+](=O)[O-])ccc2Cl)c2c(ccc3ccccc23)N1 (centres undefined)	?	-22%	16µM*	15µM*	?	18
CCc1nc2ccc(C(=O)NCc3ccc4c(c3)OCO4)cn2c1N(CC)CCN(C)C	/	/	0%	-1%	/	-22
COc1ccc(OCc2ccc(-c3nc(C#N)c(N4CCN(C)CC4)o3)o2)cc1	/	/	?	15µM*	/	/
CCN(CC)CCCNC(=O)CCn1nc(-c2ccccc2)ccc1=O	?	0%	-4%	-22%	-2%	-14
O=C(O)COc1ccccc1C(Nc1cccnc1)c1cc(Cl)c2cccnc2c1O (centres undefined)	9.2µM*	10%	6%	10%	15%	30
CCCCN(C=O)c1c(CC)nc2c(OCCOc3ccccc3)cccn12	/	/	?	21µM*	/	-18
COc1ccc(N(C)S(=O)(=O)c2cccc(C(=O)Nc3nc4ccccc4[nH]3)c2)cc1	?	?	23µM*	?	?	?
O=c1cc(-c2ccncc2)oc2c1ccc1ccccc12	19%	?	?	23µM*	17%	-83*
O=[N+]([O-])c1cc([N+](=O)[O-])c2nonc2c1Nc1ccccc1O	10%	?	?	?	5%	0
C/C(=N\Nc1nc2ccccc2[nH]1)c1ccc2c(c1)OCO2	?	?	15µM*	26µM*	21µM*	-83*
COc1ccc(-n2cc(-c3ccccc3)c3c(N4CCOCC4)ncnc32)cc1	153%	15%	?	18µM*	20%	-146*

High-throughput results: PubChem, National Center for Advancing Translational Sciences (NCATS)
